{"source": "paper PMC11006913", "data": [{"molecular_target": "PITX2 (Homo sapiens, UniProt Q99697 72-157)", "experiment": "PBM; 200 nM protein, PBS", "conditions": "dsDNA, one strand shown", "values": [{"sequence": "GGAATAAA", "binding signal": "9.51 upbm affinity estimate (log intensity, higher = more binding, comparable within an allelic series)"}, {"sequence": "GGATTTAC", "binding signal": "12.3 upbm affinity estimate (log intensity, higher = more binding, comparable within an allelic series)"}, {"sequence": "CCTACCAG", "binding signal": "8.01 upbm affinity estimate (log intensity, higher = more binding, comparable within an allelic series)"}, {"sequence": "CGCCAGCA", "binding signal": "8 upbm affinity estimate (log intensity, higher = more binding, comparable within an allelic series)"}, {"sequence": "GACGCGAC", "binding signal": "7.93 upbm affinity estimate (log intensity, higher = more binding, comparable within an allelic series)"}, {"sequence": "GCGGCGCC", "binding signal": "7.97 upbm affinity estimate (log intensity, higher = more binding, comparable within an allelic series)"}, {"sequence": "CGAGCGTC", "binding signal": "7.93 upbm affinity estimate (log intensity, higher = more binding, comparable within an allelic series)"}, {"sequence": "CAACCATC", "binding signal": "8.24 upbm affinity estimate (log intensity, higher = more binding, comparable within an allelic series)"}, {"sequence": "ACAATCCC", "binding signal": "10.3 upbm affinity estimate (log intensity, higher = more binding, comparable within an allelic series)"}, {"sequence": "CATTATTC", "binding signal": "9.49 upbm affinity estimate (log intensity, higher = more binding, comparable within an allelic series)"}, {"sequence": "GAAGGTCA", "binding signal": "7.87 upbm affinity estimate (log intensity, higher = more binding, comparable within an allelic series)"}, {"sequence": "GGAGAGAC", "binding signal": "8.03 upbm affinity estimate (log intensity, higher = more binding, comparable within an allelic series)"}, {"sequence": "CACTCGCA", "binding signal": "8.08 upbm affinity estimate (log intensity, higher = more binding, comparable within an allelic series)"}, {"sequence": "ACCGTTGC", "binding signal": "8.17 upbm affinity estimate (log intensity, higher = more binding, comparable within an allelic series)"}, {"sequence": "ACGATGCC", "binding signal": "7.9 upbm affinity estimate (log intensity, higher = more binding, comparable within an allelic series)"}, {"sequence": "ATTAGGCC", "binding signal": "10 upbm affinity estimate (log intensity, higher = more binding, comparable within an allelic series)"}, {"sequence": "CTGTCGAC", "binding signal": "7.99 upbm affinity estimate (log intensity, higher = more binding, comparable within an allelic series)"}, {"sequence": "GAGTGCGC", "binding signal": "7.98 upbm affinity estimate (log intensity, higher = more binding, comparable within an allelic series)"}, {"sequence": "GGATTTAA", "binding signal": "12.5 upbm affinity estimate (log intensity, higher = more binding, comparable within an allelic series)"}, {"sequence": "CAACGGGC", "binding signal": "7.95 upbm affinity estimate (log intensity, higher = more binding, comparable within an allelic series)"}, {"sequence": "ACGTGTCC", "binding signal": "8.04 upbm affinity estimate (log intensity, higher = more binding, comparable within an allelic series)"}, {"sequence": "AAATCTCC", "binding signal": "10.8 upbm affinity estimate (log intensity, higher = more binding, comparable within an allelic series)"}, {"sequence": "ACTCGACC", "binding signal": "7.76 upbm affinity estimate (log intensity, higher = more binding, comparable within an allelic series)"}, {"sequence": "TGACGCAA", "binding signal": "8.04 upbm affinity estimate (log intensity, higher = more binding, comparable within an allelic series)"}, {"sequence": "GAGATATC", "binding signal": "8.8 upbm affinity estimate (log intensity, higher = more binding, comparable within an allelic series)"}, {"sequence": "ACAGATCT", "binding signal": "9.05 upbm affinity estimate (log intensity, higher = more binding, comparable within an allelic series)"}, {"sequence": "AGTGCCTC", "binding signal": "7.74 upbm affinity estimate (log intensity, higher = more binding, comparable within an allelic series)"}, {"sequence": "GCGCTTAA", "binding signal": "11.1 upbm affinity estimate (log intensity, higher = more binding, comparable within an allelic series)"}, {"sequence": "ACTGTCAG", "binding signal": "7.86 upbm affinity estimate (log intensity, higher = more binding, comparable within an allelic series)"}, {"sequence": "CTGAGATA", "binding signal": "9.22 upbm affinity estimate (log intensity, higher = more binding, comparable within an allelic series)"}, {"sequence": "GAATATTA", "binding signal": "9.35 upbm affinity estimate (log intensity, higher = more binding, comparable within an allelic series)"}, {"sequence": "CCAAATCG", "binding signal": "9.39 upbm affinity estimate (log intensity, higher = more binding, comparable within an allelic series)"}, {"sequence": "GACAACGC", "binding signal": "7.92 upbm affinity estimate (log intensity, higher = more binding, comparable within an allelic series)"}, {"sequence": "AAAGCCGA", "binding signal": "9.6 upbm affinity estimate (log intensity, higher = more binding, comparable within an allelic series)"}, {"sequence": "ACATACGT", "binding signal": "8.05 upbm affinity estimate (log intensity, higher = more binding, comparable within an allelic series)"}, {"sequence": "CTATCGCC", "binding signal": "8.13 upbm affinity estimate (log intensity, higher = more binding, comparable within an allelic series)"}, {"sequence": "ATTACAGA", "binding signal": "9.82 upbm affinity estimate (log intensity, higher = more binding, comparable within an allelic series)"}, {"sequence": "CAGTACTG", "binding signal": "7.98 upbm affinity estimate (log intensity, higher = more binding, comparable within an allelic series)"}, {"sequence": "CAGTTTCA", "binding signal": "7.95 upbm affinity estimate (log intensity, higher = more binding, comparable within an allelic series)"}, {"sequence": "CGGGCACA", "binding signal": "8 upbm affinity estimate (log intensity, higher = more binding, comparable within an allelic series)"}]}]}
